Bioassay records deposited in PubChem by National Center for Advancing Translational Sciences (NCATS).
TDP1 cell noCPT: qHTS for Inhibitors of human tyrosyl-DNA phosphodiesterase 1 (TDP1): qHTS in cells in absence of CPT; DT40 Tdp1-/- hTDP1 cells, no CPT, ATP luminescence, 48 h; Potency, µM (doses to about 46.2 µM), for the others: top-dose activity change, negative = growth inhibition, usual class: inhibitors; 420,000 compounds, 15% hits; AID 686978, 2013; further: on the % scale 0 is the no-effect control and ±100 the full control effect; nearly all actives have a fitted effect of over 55% in size
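DT40 Tdp1-/-;hTDP1 cells, no CPT (DMSO vehicle only), 400 cells/well; compounds pin-transferred; ≥48 hr, 37 °C; CellTiter-Glo 30 min RT dark, luminescence read.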
HT1080 IDH1KD tx: toxicity to HT-1080 IDH1 knockdown cells (counter line); 360,000 compounds, 2% hits; Potency, µM (highest dose often 46.1 µM), without a hit: top-dose activity, negative = toxicity, usual class: cytotoxic; HT-1080 IDH1 knockdown viability, ATP luminescence, 48 h;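 further: 0% = DMSO wells and -100% = cell-free medium wells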
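In this qHTS, HT-1080 cells depleted of IDH1 are exposed for 48 h at 37 °C to compound titrations. Toxicity is scored from CellTiter-Glo luminescence, with DMSO as full viability and medium alone as none.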
HepG2 tox: counter-screen for TGF-b inhibitors: cytotoxicity in HepG2 cells; HepG2 CAGA-GFP viability, ATP luminescence, 18 h; Potency, µM (titrated, usually from 46.1 µM), without a hit: top-dose activity change, negative = cytotoxicity, actives largely listed as cytotoxic; 410,000 compounds, 0.76% hits; AID 588856
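HepG2 CAGA-GFP cells (1000/well, DMEM with 1% FBS) received compound, then TGF-beta at 500 pg/mL final, and were incubated 18 hours at 37 degrees C. Viability was read by CellTiter-Glo luminescence. Media-only wells were set as complete cell-killing and DMSO as no toxicity.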
TGFb inhibitor: inhibitors of TGF-b signaling; Potency, µM (top dose mostly 46.1 µM), for the others: at the top dose activity, negative = inhibition, hits mostly inhibitors; 410,000 compounds, 1.2% hits; HepG2 CAGA-GFP TGF-b/SMAD3 reporter, GFP fluorescence, 18 h; TGF-beta stimulated, 500 pg/mL final; further: on the % scale 0 is the no-effect control and ±100 the full control effect; nearly all actives have a fitted effect of over 65% in size
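First, reporter cells (HEPG2 CAGA-GFP) rested 2 h at 37 degrees C. Next, compounds were pinned in and TGF-beta added to 500 pg/mL final. After 18 h, GFP was imaged per cell and summed per well.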
HT1080-NT tox: kills 2HG-producing HT-1080-NT fibrosarcoma cells; HT-1080-NT fibrosarcoma viability, CellTiter-Glo ATP luminescence, 48 h; Potency, µM (series often up to 46.1 µM), without a hit: at the highest dose activity, negative = less viability, hits mostly cytotoxic; 360,000 compounds, 1.6% hits;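 further: NT is the 2HG producing partner of a matched IDH1 knockdown line; 0% = DMSO-treated cells and -100% = media-only wells without cells; nearly all actives have a fitted effect of over 55% in size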
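Viability of the 2HG-overproducing fibrosarcoma line after 48 hours of compound exposure at 37 degrees C was determined by luminescence with CellTiter-Glo, and concentration-effect curves were then fitted and categorized.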
TDP1 cell CPT: DT40-hTDP1 cell growth loss with CPT; chicken DT40 Tdp1-/-;hTDP1 cells + 20 nM CPT, ATP luminescence, 48 h; Potency, µM (top dose mostly 46.2 µM), for inactives: at the highest dose activity change, negative = growth inhibition, hits mostly inhibitors; 420,000 compounds, 12% hits; AID 686979; further: on the % scale 0 is the no-effect control and ±100 the full control effect; nearly all actives have a fitted effect of over 55% in size
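Chicken DT40 Tdp1-/- cells stably complemented with human TDP1 were seeded at 400 cells/well in medium containing 20 nM camptothecin, exposed to pin-transferred compounds, and grown at 37 °C for at least 48 hr. Viability was read as ATP luminescence.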
Active calls of the source: *; [ ] = remark or other dose. Only some compounds are listed: those with a hit (about 17% of all), similar ones and a draw of the others. The call rests on the fitted dose curve; in most records, active means well fitted curve in the direction sought with a large enough effect; inconclusive means small, poorly fitted or top-dose-only effect, or another doubt; inactive means no such curve, though single readings can be large; an effect the other way counts as inactive or inconclusive. Potency means the concentration at half of the fitted maximal effect.

COc1ccc(Nc2c([N+](=O)[O-])ccc3c2=NC2(CCCCC2)N=3)cc1 was read as TDP1 cell noCPT 21µM*, HT1080 IDH1KD tx -29%, HepG2 tox 1%, TGFb inhibitor inconclusive, HT1080-NT tox -23% and TDP1 cell CPT inconclusive.
For CCCCC(=O)OCc1c(-c2ccccc2)ncc2ccccc12 the results were TDP1 cell noCPT -12%, HT1080 IDH1KD tx 12%, HepG2 tox 0%, TGFb inhibitor 5%, HT1080-NT tox 4% and TDP1 cell CPT 5%.
`COc1ccc(CCNC(=O)c2cc(-c3ccccc3)c(N3CCOCC3)s2)c(OC)c1OC` gave TDP1 cell noCPT 23µM*, HT1080 IDH1KD tx 0%, HepG2 tox -10%, TGFb inhibitor -12%, HT1080-NT tox -9% and TDP1 cell CPT 8.2µM*.
COc1ccc(-c2nnc(NC(=O)c3ccc(S(=O)(=O)N4CCCc5ccccc54)cc3)o2)cc1 was read as TDP1 cell noCPT 5.6µM*, HT1080 IDH1KD tx 11µM*, HepG2 tox -3%, TGFb inhibitor inconclusive, HT1080-NT tox 11µM* and TDP1 cell CPT 3.2µM*.
`CCOC(=O)Cc1csc(-n2sc3ccccc3c2=O)n1` gave TDP1 cell noCPT 12µM*, HT1080 IDH1KD tx 2%, HepG2 tox 4%, TGFb inhibitor 9%, HT1080-NT tox 17% and TDP1 cell CPT 5.2µM*.
For Cc1ccc(-c2noc(C(C)NS(=O)(=O)c3ccc(C)cc3)n2)cc1 (stereo not drawn) the results were TDP1 cell noCPT 21µM*, HepG2 tox -25%, TGFb inhibitor -22% and TDP1 cell CPT inconclusive.
Screening Cc1cc(OCC(=O)NCc2cccnc2)ccc1[N+](=O)[O-] returned TDP1 cell noCPT -10%, HT1080 IDH1KD tx 22%, HepG2 tox -7%, TGFb inhibitor 0%, HT1080-NT tox -3% and TDP1 cell CPT -2%.
`COc1cccc(/C=N/NC(=O)CN(C)S(=O)(=O)c2ccccc2)c1OC` gave TDP1 cell noCPT -19%, HT1080 IDH1KD tx -5%, HepG2 tox -21%, TGFb inhibitor -7%, HT1080-NT tox -1% and TDP1 cell CPT -21%.
Screening CCCS(=O)(=O)c1c(S(=O)(=O)CCC)c2c(C)cccn2c1C(N)=O returned TDP1 cell noCPT -10%, HT1080 IDH1KD tx 2%, HepG2 tox -12%, TGFb inhibitor -1%, HT1080-NT tox -4% and TDP1 cell CPT -15%.
Cc1ccc(Cn2c(SCc3ccc(C(=O)N4CCCCC4)cc3)nc3ccncc32)cc1 was read as TDP1 cell noCPT 8.2µM*, HepG2 tox -33%, TGFb inhibitor 11µM* and TDP1 cell CPT 18µM*.
`CCOC(=O)C1(Cc2cccc(OC)c2)CCCN(C(=O)CSC)C1` (stereo not drawn) gave TDP1 cell noCPT inconclusive, HT1080 IDH1KD tx 2%, HepG2 tox 0%, TGFb inhibitor -3%, HT1080-NT tox -2% and TDP1 cell CPT inconclusive.
Screening Cc1cccc(N2CCN(C(=S)NC3CCCCC3)CC2)c1C returned TDP1 cell noCPT 16µM*, HT1080 IDH1KD tx -6%, HepG2 tox -5%, TGFb inhibitor -9%, HT1080-NT tox -3% and TDP1 cell CPT inconclusive.
For CC(NC(=O)CN(C)CC(=O)Nc1ccc(Cl)c(C(F)(F)F)c1)c1ccccc1 (stereo not drawn) the results were TDP1 cell noCPT 23µM*, HT1080 IDH1KD tx 1%, HepG2 tox -16%, TGFb inhibitor -22%, HT1080-NT tox 2% and TDP1 cell CPT 21µM*.
O=C(NCC(O)CO)c1c(I)c(C(=O)NCC(O)CO)c(I)c(N(CCO)C(=O)CO)c1I (stereo not drawn) was read as TDP1 cell noCPT -11%[21.1 µM] and TDP1 cell CPT -1%[21.1 µM].
Screening FC(F)(F)c1cc(Cl)c2nc(-c3ccccc3)c(Cc3ccccc3)n2c1 returned TDP1 cell noCPT 3%, HT1080 IDH1KD tx 13%, HepG2 tox -38%, TGFb inhibitor -26%, HT1080-NT tox 22% and TDP1 cell CPT -21%.
CCCCCCCCN1C(=O)[C@H](CC(=O)NCCCC)C[C@@]2(C(=O)OC)CCCCC=C12 was read as TDP1 cell noCPT 12µM*, HT1080 IDH1KD tx inconclusive, HT1080-NT tox inconclusive and TDP1 cell CPT 16µM*.
COc1ccccc1-c1cc2c(c(OC)c1)OCCN(CCC(C)c1ccc(C)o1)C2 (stereo not drawn) was read as TDP1 cell noCPT -13% and TDP1 cell CPT -14%[9.04 µM].
`Cc1cc(NC(=O)COC(=O)c2ccccc2OCCOc2ccccc2)ccc1Br` gave TDP1 cell noCPT inconclusive, HT1080 IDH1KD tx 1%, HT1080-NT tox 5% and TDP1 cell CPT -9%.
`COc1cc(N(C)C)c(OC)cc1C=O` gave TDP1 cell noCPT 11µM*, HepG2 tox 22%, TGFb inhibitor -8% and TDP1 cell CPT 16µM*.
For CC(C)C(=O)NC(c1ccc(N(C)C)cc1)c1ccc2cccnc2c1O (stereo not drawn) the results were TDP1 cell noCPT 5.6µM*, HepG2 tox 6%, TGFb inhibitor inconclusive and TDP1 cell CPT 4µM*.
`Cc1cccc(C)c1NC(=S)N1CCOCC1` gave TDP1 cell noCPT -13%, HT1080 IDH1KD tx 11%, HepG2 tox -3%, TGFb inhibitor 12%, HT1080-NT tox 0% and TDP1 cell CPT -3%.
O=S(=O)(Nc1cc2nc3ccccc3nc2n1Cc1ccccc1)c1ccc(Cl)cc1 was read as TDP1 cell noCPT 23µM*, HT1080 IDH1KD tx -6%, HepG2 tox -22%, TGFb inhibitor inconclusive, HT1080-NT tox inconclusive and TDP1 cell CPT inconclusive.
